CYP2C9 activ: increases human cytochrome P450 2C9 activity; activation factor at 5 µM; actives 1.4% (n = 96,000); recombinant CYP2C9, luciferin-H conversion, luminescence; stronger effect = higher value; factor 1 = untreated enzyme, 0 = blocked; P11712;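 active = activation factor of 2 or more for CYP2C9 at a 5 µM dose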;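 note: 0 = sulfaphenazole-blocked wells and 1 = vehicle-only wells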
CYP2C19 inhib: inhibitors of human CYP2C19 | inhibition, % at 5 µM | actives 21% (n = 96,000) | CYP2C19 Supersomes, luciferin-H EGE luminescence, 30 min | P33261;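 active = CYP2C19 inhibition above a set limit at 5 µM in the primary screen, cut at about 50% in these data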;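 note: plate controls were negative control wells for no effect and 2.5 mM tranylcypromine positive control for full effect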
Target sequence (P33261 whole entry, looked up): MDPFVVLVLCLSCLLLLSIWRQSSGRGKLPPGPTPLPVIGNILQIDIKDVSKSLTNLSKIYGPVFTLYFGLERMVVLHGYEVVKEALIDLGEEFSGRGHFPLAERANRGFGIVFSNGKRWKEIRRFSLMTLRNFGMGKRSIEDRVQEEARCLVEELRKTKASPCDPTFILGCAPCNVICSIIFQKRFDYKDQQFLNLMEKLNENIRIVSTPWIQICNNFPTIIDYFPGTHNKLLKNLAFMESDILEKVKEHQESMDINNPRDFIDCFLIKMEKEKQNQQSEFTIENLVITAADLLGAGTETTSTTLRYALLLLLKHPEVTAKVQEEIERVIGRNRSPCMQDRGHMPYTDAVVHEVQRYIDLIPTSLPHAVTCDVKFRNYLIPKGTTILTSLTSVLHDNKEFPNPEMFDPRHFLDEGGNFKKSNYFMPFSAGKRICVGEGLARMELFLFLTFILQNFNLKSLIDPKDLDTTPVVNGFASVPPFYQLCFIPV
CYP2C9 inh: inhibitors of human CYP2C9; P11712; CYP2C9 Supersomes, luciferin-H conversion, luminescence; inhibition, % at 5 µM; actives 20% (n = 96,000); AID 777;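 active = blocking of liver enzyme CYP2C9 beyond about 50% at 5 µM, limit read from the data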
CYP2C19 activ: activators of human cytochrome P450 2C19. activation factor at 5 µM. recombinant CYP2C19, luciferin-H EGE luminescence; stronger effect = higher value; 0 = fully inhibited enzyme, 1 = untreated enzyme. 96,000 tested, under 10 active. P33261;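 active = activation factor of at least 2 at 5 µM in the primary screen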;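 note: 0 = wells with 2.5 mM tranylcypromine and 1 = vehicle-only wells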
Cav32 inh: blocks human Cav3.2 T-type calcium channel. B-score at 10 µM. O95180. Cav3.2-expressing cells, Fluo-4 calcium fluorescence FDSS; stronger effect = lower value. actives 4% (n = 100,000);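 active = single-dose well whose peak fluorescence ratio is a statistical outlier from its plate by either plate-standardised score or position-corrected B-score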
Starred values were filed as active, the others as inactive; . = no result shown. In the library only some 27% were active in any assay of this set; here they are far more common.

SMILES | CYP2C9 activ | CYP2C19 inhib | CYP2C9 inh | CYP2C19 activ | Cav32 inh
NC(=O)C1CCCNC1 (centres undefined) | . | . | . | . | 0.85
CCCCCNC(=O)CCc1ccccc1 | . | . | . | . | 0.68
CC(=C/c1ccco1)/C=N/N1CCN(c2ccccc2)CC1 | 0.8 | 55* | 18 | 0.4 | -0.065
O=C(c1ccc([N+](=O)[O-])cc1)N(Cc1ccc(Br)cc1)N1C(=O)CCCC1=O | 0.7 | 73* | 27 | 0.3 | -0.72
COc1cc2c(C(=O)N3CCN(c4cccc(Cl)c4)CC3)cn(CC(C)C)c(=O)c2cc1OC | 0.4 | 25 | 58* | 0.7 | .
CCOc1ccc(CNc2ncnc(N)n2)cc1 | 1 | -2 | -1 | 1 | 0.84
CC(C)CNC(=O)c1cccc(NC(=O)c2ccc(NC(=O)c3ccco3)cc2)c1 | 0.8 | 10 | 21 | 0.9 | -2.8
C=CCS/C(=N\n1cnc2ccccc2c1=O)N1CCCCC1 | 0.5 | 16 | 51* | 0.8 | -0.63
O=c1[nH]c(=S)[nH]nc1Cc1ccccc1 | 1 | -1 | -5 | 1 | 0.045
O=C(Nc1ccc2oc(=O)ccc2c1)c1cccnc1Cl | . | . | . | . | -0.041
O=C(O)C[C@@H](O)C(=O)O | . | . | . | . | 0.36
CCCS(=O)(=O)N1CCCC(C(=O)NCC2CCCO2)C1 (centres undefined) | 1 | 1 | 2 | 1 | 1.3
CCc1cccc(NC(=O)CN(c2ccc(OC)cc2)S(=O)(=O)c2c(C)n[nH]c2C)c1 | 0.2 | 88* | 78* | 0.1 | -4.2*
C=CCn1c(Cc2cccs2)nnc1SCC(=O)Nc1ccc(OC)cc1 | 0.8 | 21 | 23 | 0.8 | -0.45
Cc1ccc(NC(=O)N2CCN(Cc3ccc4c(c3)OCO4)CC2)cc1 | 0.2 | 34 | 81* | 0.7 | 0.51
O=C(O)CC(NC(=S)NCc1ccccc1)C(=O)O (centres undefined) | 0.4 | 8 | 62* | 0.9 | 0.15
CCC(C)Nc1nc(SC(C(C)=O)C(C)=O)nc(N(C)C)n1 (centres undefined) | 0.4 | 52* | 62* | 0.5 | -2.2
NC(=O)NCCC1=CCCCC1 | 0.9 | -1 | 5 | 1 | .
CCc1ccc(/C(C)=N\Nc2ccc([N+](=O)[O-])cc2)cc1 | 0.9 | 22 | 7 | 0.8 | 0.18
Cc1ccc(S(=O)(=O)N2CCC(C(N)=O)CC2)c(C)c1C | 1.2 | 29 | -23 | 0.7 | 0.44
CCOc1ncccc1C(=O)OCC(=O)c1ccc(Cl)s1 | 0.9 | 55* | 10 | 0.5 | 0.22
Cc1ccc2c(c1)C1(OCCO1)C(=O)N2 | 1 | -2 | 3 | 1 | 0.29
O=[N+]([O-])c1ccc(NCCNS(=O)(=O)c2ccccc2)c(C(F)(F)F)c1 | 0.3 | 88* | 75* | 0.1 | -4.9*
Cc1cc2cc(CN(Cc3ccco3)C(=O)NCc3ccccc3)c(=O)[nH]c2cc1C | 0.6 | 39 | 36 | 0.6 | -7.4*
CCOC(=O)CC1(C)NC(=O)c2c(C)sc(C(=O)OCC)c2N1 (centres undefined) | 0.8 | 36 | 23 | 0.6 | .
SMILES | CYP2C9 activ | CYP2C19 inhib | CYP2C9 inh | CYP2C19 activ | Cav32 inh
Cc1cccc(NC(=O)c2snc3c(=O)[nH]cnc23)c1 | 0.5 | 34 | 52* | 0.7 | 0.62
C=CCOC(=O)C1=C[C@@H](c2coc3ccccc3c2=O)[C@H](CCCO)[C@@H](OCC)O1 | . | . | . | . | 0.018
O=C1c2ccccc2NC2(CCCCC2)N1c1ccc(O)cc1 | 0.4 | 32 | 56* | 0.7 | -0.84
C=CCn1c(SCc2c(C)noc2C)nc2cc(C(=O)O)ccc2c1=O | . | . | . | . | -0.11
CN(c1ccccc1)S(=O)(=O)c1ccc(NC(=O)c2ccc(-c3ccccc3)cc2)cc1 | 0.2 | 62* | 84* | 0.4 | -1.8
CC1CCCCC1NC(=O)CN1CCC(O)(c2ccc(F)cc2)CC1 (centres undefined) | 0.9 | 6 | 8 | 0.9 | 0.86
CC(=O)c1c(C)nc2ccc(Br)cc2c1C(=O)O | 0.8 | 4 | 15 | 1 | .
COc1cc(Cl)ccc1NC(=O)COc1ccccc1C(=O)N1CCN(c2ccc(O)cc2)CC1 | 0.2 | 79* | 82* | 0.2 | .
CCc1nnc(NC(=O)CSc2nnc(-c3cccnc3)n2CC)s1 | 0.8 | -2 | 19 | 1 | 0.56
O=C(NCC1CCS(=O)(=O)C1)NCC1CCS(=O)(=O)C1 (centres undefined) | 1.1 | 2 | -14 | 1 | -0.023
CC1CC(=O)C=C(O)C1C(=O)OC(C)(C)C (centres undefined) | 0.6 | 11 | 42 | 0.9 | 0.23
COc1ccc2oc(=O)c(C(=O)n3ccc(C)n3)cc2c1 | 0.9 | 5 | 5 | 0.9 | 0.16
C/C(CC(=O)Nc1cc(Cl)ccc1Cl)=N\NC(N)=S | 0.9 | 18 | 9 | 0.8 | -0.025
C1=CC2c3ccccc3NC(c3ccncc3)C2C1 (centres undefined) | 0.3 | 82* | 73* | 0.2 | 0.72
O=[N+]([O-])c1cc(/C=N/O)ccc1Sc1ccccc1 | 0.3 | 11 | 67* | 0.9 | -3.3
COc1cc(C)c(C(N)=O)c(OC)n1 | 1.3 | -24 | -26 | 1.2 | -0.33
CCC(C)NC(=O)CSc1nc2ccc(N3CCOCC3)cc2c(=O)n1CCc1ccccc1 (centres undefined) | 0.9 | 1 | 5 | 1 | .
NC(=O)CS(=O)(=O)c1nc2ccccc2n1Cc1ccccc1F | 1.1 | 39 | -7 | 0.6 | -0.41
CC(=O)C1=C(O)C(=O)N(CCCCCC(=O)O)C1c1ccc(N(C)C)cc1 (centres undefined) | 1.1 | -2 | -10 | 1 | 0.2
O=C(c1ccc(S(=O)(=O)N2CCOCC2)cc1)N1CCN=C1SCc1cccnc1 | 0.9 | 7 | 9 | 0.9 | 0.91
CC(N=C1NS(=O)(=O)c2ccccc21)c1ccccc1 (centres undefined) | 0.9 | 26 | 9 | 0.7 | -0.62
CCOC(=O)c1c(CN2CCN(C)CC2)n(C)c2cc(Br)c(OC)cc12 | 0.4 | 50 | 56* | 0.5 | -0.35
COc1ccc(-c2ncncc2-c2csc(C)n2)c(O)c1 | 0.5 | 89* | 49 | 0.1 | 0.01
COc1cccc(CNC(=O)Cc2c(C(=O)O)[nH]c3ccccc23)c1 | 0.5 | 0 | 52* | 1 | 1.4
COc1ccc(S(=O)(=O)N(CC(=O)N2CCCC2)Cc2ccccc2)cc1 | 0.8 | 42 | 23 | 0.6 | 0.64
COc1ccc(N2CC(C(=O)O)CC2=O)cc1 (centres undefined) | . | . | . | . | 0.034

Bioassay records: PubChem, several laboratories
